Over roughly 140,000 sequences, “enrichment ratio after two sorts for PhoP signalling” has its median near 0; the highest 2% begin near 11. This excerpt belongs to a sample that is enriched for the highest values.

B1: PhoQ; a variant is named by its letters at X, in order, P23837 (parent)
chain: MKKLLRLFFPLSLRVRFLLATAAVVLVLSLAYGMVALIGYSVSFDKTTFRLLRGESNLFYTLAKWENNKLHVELPENIDKQSPTMTLIYDENGQLLWAQRDVPWLMKMIQPDWLKSNGFHEIEADVNDTSLLLSGDHSIQQQLQEVREDDDDAEMTHSVAVNVYPATSRMPKLTIVVVDTIPVELKSSYMVWSWFIYVLSANLLLVIPLLWVAAWWSLRPIEALAKEVRELEEHNRELLNPATTRELTSLVRNLNRLLKSERERYDKYRTTLTDLTHSLKTPLXXLQXXLRSLRSEKMSVSDAEPVMLEQISRISQQIGYYLHRASMRGGTLLSRELHPVAPLLDNLTSALNKVYQRKGVNISLDISPEISFVGEQNDFVEVMGNVLDNACKYCLEFVEISARQTDEHLYIVVEDDGPGIPLSKREVIFDRGQRVDTLRPGQGVGLAVAREITEQYEGKIVAGESMLGGARMEVIFGRQHSAPKDE

In this assay the parent is B1. Briefly: enrichment ratio after two sorts for PhoP signalling (ratio (wild type AVST 3.29)); higher = more functional. The following applies: with PhoP (E. coli).
For the variant FWCS, the enrichment ratio is 1.37.
Regarding HQAE, the enrichment ratio is at most 0.25.
The result for APEP reads at most 0.25; that for AHCL, 9.7; that for ACFH, at most 0.25.
The result for ACCI reads 26.9; that for KCCC, at most 0.25; that for ACCK, 12.8.
The result for KCCY reads at most 0.25; that for ACCA, 7.21; that for ACCY, 19.6.
For the variant VCCY, the enrichment ratio was at most 0.25.
With ACCS, the enrichment ratio came out at 2.23.
The result for ACCC reads 34.1; that for YDTQ, at most 0.25; that for GRPL, at most 0.25.
The result for KEDR reads at most 0.25; that for FEMC, 10.8; that for IQYT, at most 0.25.
The result for DHLG reads at most 0.25.
For NLYQ, the enrichment ratio was at most 0.25.
MPYA: the enrichment ratio was at most 0.25.
With ACCV, the enrichment ratio came out at 8.87.
The result for ACNK reads at most 0.25.
The result for ACCE reads at most 0.25; that for ACCM, 14.9.
With ACCG, the enrichment ratio was found to be 25.4.
Turning to PCQA, the enrichment ratio was at most 0.25.
For HATN, the enrichment ratio is at most 0.25.
The result for NYIP reads at most 0.25; that for NACL, 4.16; that for TACF, 18.8.
As to TACS, the enrichment ratio amounted to 14.1.
The result for TACE reads at most 0.25.
The result for KACF reads at most 0.25; that for TAMD, 6.3.
The result for TACI reads 22.6; that for NACF, at most 0.25; that for TACL, 11.4.
Consider TACA, for which the enrichment ratio amounted to 8.47.
For TAAI, the enrichment ratio was 7.96.
The result for KACL reads at most 0.25; that for WKNR, at most 0.25; that for VKRR, at most 0.25.
The result for DLFL reads at most 0.25; that for DTVY, at most 0.25.
GNTN: the enrichment ratio was at most 0.25.
The result for FYCC reads at most 0.25; that for AHHD, at most 0.25; that for RGHL, 0.34.
Take VRKH: the enrichment ratio was at most 0.25.
Consider TADH, for which the enrichment ratio was determined as 4.03.
The result for YACQ reads at most 0.25; that for TACQ, 15.
The result for TACR reads 14.8; that for NACR, at most 0.25; that for TACC, 13.6.
KACC: the enrichment ratio was at most 0.25.
Regarding TAQP, the enrichment ratio was at most 0.25.
Take TAKR: the enrichment ratio was at most 0.25.
Take WVLV: the enrichment ratio is at most 0.25.
With EKCV, the enrichment ratio is at most 0.25.
The result for QQYK reads at most 0.25; that for RYKI, at most 0.25.
The result for WKHA reads at most 0.25; that for HFSC, at most 0.25; that for VSFV, 0.649.
The result for WDSR reads at most 0.25; that for IQCD, at most 0.25.
As for NQCD, the enrichment ratio is at most 0.25.
In the case of AQCD, the enrichment ratio stood at 42.7.
With KKCD, the enrichment ratio was at most 0.25.
Take TKCD: the enrichment ratio came to 21.6.
The result for WLCD reads at most 0.25; that for TQCD, 29.3; that for AICD, 5.13.
Regarding SLCD, the enrichment ratio worked out at 17.9.
The result for AKCD reads 0.285; that for ANCD, 0.285; that for PLCD, at most 0.25.
The result for FDEE reads at most 0.25; that for LLLK, at most 0.25; that for IWDM, at most 0.25.
The result for WDSH reads at most 0.25; that for HNFP, at most 0.25.
For PDHT, the enrichment ratio is at most 0.25.
As to MHPL, the enrichment ratio was at most 0.25.
For KHNC, the enrichment ratio is at most 0.25.
As to AWVP, the enrichment ratio was at most 0.25.
On to NDNL, for which the enrichment ratio is at most 0.25.
With SQCD, the enrichment ratio was 11.4.
The result for SPCD reads at most 0.25.
Regarding SNCD, the enrichment ratio was found to be 16.4.
The result for FQCD reads at most 0.25.
The result for SCCD reads 16.2; that for STCD, 6.22.
The result for KYCD reads at most 0.25.
Consider KCCD, for which the enrichment ratio is at most 0.25.
Turning to VCCD, the enrichment ratio was at most 0.25.
Regarding GQTA, the enrichment ratio was at most 0.25.
As to QQPV, the enrichment ratio is at most 0.25.
TPAE: the enrichment ratio was at most 0.25.
For VMCM, the enrichment ratio is at most 0.25.
The result for QQDM reads at most 0.25; that for SEES, 6.49; that for LFRE, at most 0.25.
The result for EYQC reads at most 0.25; that for GNCF, 6.9; that for FVCF, 12.
The result for PVCF reads at most 0.25; that for NVCF, at most 0.25.
GVCF: the enrichment ratio turned out to be 25.
In the case of MVCF, the enrichment ratio stood at 5.97.
The result for KKRY reads at most 0.25.
The result for LMRK reads at most 0.25; that for KFQK, at most 0.25; that for KDWW, at most 0.25.
The result for MEIG reads 8.35; that for NEIG, at most 0.25; that for TEIG, 18.6.
TEYV: the enrichment ratio is 4.31.
With HRMR, the enrichment ratio is at most 0.25.
The result for TEMV reads 20.2.
The result for TEGR reads at most 0.25; that for TEMW, at most 0.25; that for TEMR, 12.2.
The result for TEMD reads 1.58; that for TEMS, 11.4.
As for TEEV, the enrichment ratio is at most 0.25.
The result for VAVY reads at most 0.25; that for IKRV, at most 0.25.
The result for WDMR reads at most 0.25; that for RSTE, at most 0.25.
The result for RVPP reads at most 0.25.
As for KQPC, the enrichment ratio is at most 0.25.
Turning to EFMI, the enrichment ratio was at most 0.25.
The result for QNHE reads at most 0.25.
The result for HRLN reads at most 0.25; that for REIC, at most 0.25.
The result for VPQL reads at most 0.25; that for TEMK, 32.5.
Regarding TEVG, the enrichment ratio was 10.9.
TEGV: the enrichment ratio stood at 12.6.
Regarding TGGV, the enrichment ratio was found to be 4.98.
The result for HPWV reads at most 0.25; that for TEHV, 10.3.
The result for NRMK reads at most 0.25; that for KSWV, at most 0.25; that for TEMG, 19.1.
The result for KRMK reads at most 0.25; that for TEWV, 18.4; that for TEGG, 5.71.
In the case of GQIN, the enrichment ratio is at most 0.25.
Turning to NEIF, the enrichment ratio is at most 0.25.
The result for PWWM reads at most 0.25.
The result for LMKL reads at most 0.25; that for AMSP, at most 0.25.

(Values after a collection of fitness landscapes (doi:10.1126/science.1257360).)
